A selection: hits, their analogues and other compounds. The true share with any hit is near 0.6%.
WNV protease inh: inhibitors of WNV NS2B-NS3 protease, primary screen, biochemical, fluorogenic substrate | Genome polyprotein (West Nile virus), P06935 | fluorogenic substrate Ex360/Em465; active compounds read low | z-score (test concentration not listed) | actives 0.18% (n = 65,000) | AID 577, 2007; in the data active = z-score below about -3
CD11b adhes enh: enhancers of CD11b/CD18 adhesion to fibrinogen, primary screen, K562 cells, luminescence; Integrin beta-2 (Homo sapiens) + Integrin alpha-M (Homo sapiens), P05107+P11215; ATPlite luminescence; activation, % at 10 µM; actives 0.07% (n = 93,000); AID 1499, 2009;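 active = 10 µM primary screen giving 50% or more activity, confirmed by 40% or more on retest at that dose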
Target sequence (P05107 whole entry, looked up, other chains not shown): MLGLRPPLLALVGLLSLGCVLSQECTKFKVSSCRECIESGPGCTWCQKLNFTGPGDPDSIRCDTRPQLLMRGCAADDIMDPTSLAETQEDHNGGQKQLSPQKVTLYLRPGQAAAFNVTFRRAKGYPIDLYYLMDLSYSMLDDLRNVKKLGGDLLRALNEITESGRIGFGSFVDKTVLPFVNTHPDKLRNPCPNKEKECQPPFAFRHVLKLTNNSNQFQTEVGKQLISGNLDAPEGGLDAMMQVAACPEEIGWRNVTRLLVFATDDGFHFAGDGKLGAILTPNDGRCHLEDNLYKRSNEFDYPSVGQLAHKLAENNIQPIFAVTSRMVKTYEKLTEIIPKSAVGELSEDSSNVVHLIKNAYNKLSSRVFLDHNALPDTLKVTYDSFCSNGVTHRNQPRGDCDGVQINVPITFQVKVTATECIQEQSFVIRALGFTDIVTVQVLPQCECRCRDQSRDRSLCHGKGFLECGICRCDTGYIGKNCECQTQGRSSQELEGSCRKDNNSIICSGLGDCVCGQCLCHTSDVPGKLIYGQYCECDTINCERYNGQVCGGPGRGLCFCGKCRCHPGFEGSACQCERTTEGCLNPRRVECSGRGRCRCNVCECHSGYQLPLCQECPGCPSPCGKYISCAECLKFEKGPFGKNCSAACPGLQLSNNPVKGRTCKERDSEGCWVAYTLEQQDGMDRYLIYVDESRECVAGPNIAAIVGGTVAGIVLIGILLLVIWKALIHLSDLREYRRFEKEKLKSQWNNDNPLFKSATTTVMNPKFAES
CD11b adhes inh: inhibitors of CD11b/CD18 adhesion to fibrinogen, primary screen, K562 cells, luminescence; ATPlite luminescence; Mn2+ added to activate the integrin; AID 1497, 2009; inhibition, % at 10 µM; actives 0.54% (n = 93,000); Integrin beta-2 (Homo sapiens) + Integrin alpha-M (Homo sapiens), P05107+P11215;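 active = primary inhibition of 50% or more at 10 µM, then 40% or more on retest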
* marks the source's active call; other numbers are inactive results.

How did Cc1cccc(CN2CCN(C(=O)CCl)CC2)c1 do in these assays?
CD11b adhes enh: 0; CD11b adhes inh: -1

Results for COCCn1c(C)cc(C2=NNC(=Nc3ccc(OC)cc3)SC2)c1C ?
CD11b adhes enh: 81*; CD11b adhes inh: 23

How did Cc1sc(N/N=C/c2cccnc2)nc1-c1ccccc1 do in these assays?
CD11b adhes enh: -3; CD11b adhes inh: -5

How did Cc1ccc(S(=O)(=O)NCc2ccncc2)cc1 do in these assays?
WNV protease inh: -0.31; CD11b adhes enh: -5; CD11b adhes inh: 69*

Results for CC1(C)Cc2c(sc3nc(SCC#N)n(C4CCCCC4)c(=O)c23)CO1 ?
WNV protease inh: -0.47

Results for CCCCCc1nnc(NC(=O)Cn2cnc3ccccc3c2=O)s1 ?
CD11b adhes enh: 1; CD11b adhes inh: 2

What do the screens show for `CCc1ccc(-c2nc(CSCC(=O)N3CCN(c4ncccn4)CC3)c(C)o2)cc1`?
WNV protease inh: 0.8; CD11b adhes enh: -7; CD11b adhes inh: 79*

How did Cc1nc2c(ccc3nc(NC(=O)c4ccc5c(c4)OCCO5)sc32)s1 do in these assays?
WNV protease inh: -0.5; CD11b adhes enh: 6; CD11b adhes inh: 67*

How did CN(NC1CC(=O)N(c2ccccc2)C1=O)c1ccccc1 (configuration not stated) do in these assays?
CD11b adhes enh: 0; CD11b adhes inh: 3

What do the screens show for `CCCC1C2CN(C(C)C)CC=C2C(C#N)=C(N)C1(C#N)C#N` (configuration not stated)?
WNV protease inh: 0.09; CD11b adhes enh: 1; CD11b adhes inh: -6

Results for O=C(Cn1c2ccccc2c(=O)c2ccccc21)N/N=C/c1ccc(N2CCCC2)c([N+](=O)[O-])c1 ?
CD11b adhes enh: 87; CD11b adhes inh: 1

Results for CCOC(=O)C1CCN(C(=O)Nc2ccc(Cl)cc2Cl)CC1 ?
WNV protease inh: -0.39

What do the screens show for `CCC(Oc1ccccc1)C(=O)Nc1ccc(S(=O)(=O)Nc2cnc3ccccc3n2)cc1` (configuration not stated)?
CD11b adhes enh: 0; CD11b adhes inh: -20

Results for CCOc1cc(C(=S)N2CCOCC2)ccc1OS(=O)(=O)c1ccc(NC(C)=O)cc1 ?
CD11b adhes enh: -10; CD11b adhes inh: 88*

What do the screens show for `CCOc1ccc(OCCCCNCCN)cc1`?
CD11b adhes enh: -5; CD11b adhes inh: -3

Results for Cc1ccc(-n2nc3c(c2NC(=O)c2ccc(S(=O)(=O)N4CCOCC4)cc2)CSC3)c(C)c1 ?
WNV protease inh: -1.1; CD11b adhes enh: 80*; CD11b adhes inh: -10

What do the screens show for `CN1CCN(C(=O)c2ccc(CSc3ccc(Cl)cc3)cc2)CC1`?
CD11b adhes enh: -2; CD11b adhes inh: 76*

What do the screens show for `Cc1ccc(C)c(SCC(=O)Nc2cc(C)nn2-c2ccc(F)cc2)c1`?
CD11b adhes enh: 1; CD11b adhes inh: 2

Results for COc1ccc(-c2cc(C(F)(F)F)nc(SCC(N)=O)n2)cc1 ?
WNV protease inh: -0.33; CD11b adhes enh: 3; CD11b adhes inh: 18

What do the screens show for `O=C(NCCc1c[nH]c2ccccc12)c1cccc(S(=O)(=O)Nc2ccccc2Cl)c1`?
CD11b adhes enh: -5; CD11b adhes inh: 56*

How did O=C(CSc1ncc(-c2ccccc2)n1C1CCCC1)N1CCc2ccccc21 do in these assays?
CD11b adhes enh: 0; CD11b adhes inh: 0

How did Cn1c(=O)oc2cc(S(=O)(=O)N3CCCC(C(=O)NC4CCCc5ccccc54)C3)ccc21 (configuration not stated) do in these assays?
CD11b adhes enh: 1; CD11b adhes inh: 12

Results for O=C(COC(=O)Cn1nnc2ccccc21)Nc1ccccc1Br ?
CD11b adhes enh: 2; CD11b adhes inh: -2

How did Cc1ccc2[nH]c(=O)c(CN(Cc3cccnc3)Cc3nnnn3CCN3CCOCC3)cc2c1 do in these assays?
WNV protease inh: 1.3; CD11b adhes enh: 2; CD11b adhes inh: -19

Results for CCCCCOc1ccc(Br)cc1CSC(=N)N ?
CD11b adhes enh: -5; CD11b adhes inh: 105*

What do the screens show for `N#C/C(=C\c1ccc(Oc2ccc(C(F)(F)F)cc2[N+](=O)[O-])cc1)c1nc2ccccc2[nH]1`?
CD11b adhes enh: 82*; CD11b adhes inh: 3

What do the screens show for `COCCn1c(C)cc(C2=NNC(=Nc3ccccc3)SC2)c1C`?
CD11b adhes enh: -3; CD11b adhes inh: 39

What do the screens show for `CCOC(=O)c1ccc2[nH]c3c(c2c1)CCCC3C(=O)OCC` (configuration not stated)?
CD11b adhes enh: -3; CD11b adhes inh: 3

High-throughput results as filed in PubChem BioAssay.
